GDH-TPI inh – GDH-TPI coupled enzyme inhibition counter-screen | inhibition, % at 4.8 µM | actives 1.2% (n = 360,000) | GDH-TPI coupled enzyme counterscreen, NADH absorbance; in the data active = inhibition above about 30%
Mtb betalactam – beta-lactam sensitization of Mtb H37Rv; M. tuberculosis H37Rv growth with meropenem, percent inhibition; inhibition, % at 25 µM; actives 0.27% (n = 330,000); call rule not given here;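 note: growth measured after seven days incubation then overnight dye step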
Mtb hypoxia rep – reduces hypoxia-regulated biosensor signal in M. tuberculosis; M. tuberculosis hypoxia-regulated fluorescent reporter, fluorescence; fluorescence inhibition, % (test concentration not listed); actives 0.1% (n = 300,000); AID 1159583; in the data active = fluorescence inhibition mostly above about 23%, no sharp cut-off; inactive = mostly below about 17%
FBA Mtb inh – inhibitors of M. tuberculosis fructose-bisphosphate aldolase | P9WQA3 | purified M. tuberculosis FBA, fluorescence read-out | inhibition, % at 1 µM | AID 588726 | actives 2.3% (n = 360,000); in the data active = inhibition above about 27%
Target sequence (P9WQA3 whole entry, looked up): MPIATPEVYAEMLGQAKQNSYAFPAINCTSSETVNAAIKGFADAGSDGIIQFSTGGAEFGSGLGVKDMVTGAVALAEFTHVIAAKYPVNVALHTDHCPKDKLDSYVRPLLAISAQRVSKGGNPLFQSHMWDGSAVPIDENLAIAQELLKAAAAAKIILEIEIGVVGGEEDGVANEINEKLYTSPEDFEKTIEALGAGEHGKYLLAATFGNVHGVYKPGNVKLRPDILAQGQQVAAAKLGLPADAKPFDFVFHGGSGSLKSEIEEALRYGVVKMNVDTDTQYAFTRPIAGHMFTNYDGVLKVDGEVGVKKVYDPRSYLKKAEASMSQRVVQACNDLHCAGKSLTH
DUSP3 inh – inhibitors of human VHR1 phosphatase (DUSP3); P51452; recombinant VHR phosphatase, pNPP absorbance; inhibition, % at 13.3 µM; actives 0.52% (n = 290,000); in the data active = inhibition above about 50%
Target sequence (P51452 whole entry, looked up): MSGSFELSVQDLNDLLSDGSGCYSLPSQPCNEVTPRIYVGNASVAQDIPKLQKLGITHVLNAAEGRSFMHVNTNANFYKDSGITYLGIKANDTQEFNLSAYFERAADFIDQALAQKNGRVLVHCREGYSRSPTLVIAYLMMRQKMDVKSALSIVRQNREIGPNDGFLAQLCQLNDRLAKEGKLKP
Each line names hits and unclear results; the compound was inactive in the other large screens. Shown are actives, neighbours in structure and some others; about 3.6% of the full set was active somewhere.

CCN1C(=O)C2C(c3ccc(-c4ccc(C(C)=O)cc4)c(OC)c3)N3CCCC[C@@]3(C(=O)OC)C2C1=O (some centres not stated)	none (no result: GDH-TPI inh, Mtb betalactam, FBA Mtb inh, DUSP3 inh)
CC1(C)CC(=O)C=C(Nc2ccc([N+](=O)[O-])cc2)C1	GDH-TPI inh 47.1
CN(C)/C=C/c1onc(-c2c(F)cccc2Cl)c1C#N	GDH-TPI inh 31 (no result: Mtb hypoxia rep)
O=C(CC1CC=CCCC(Cc2ccc(F)cc2)C(=O)OCC(Cc2c[nH]c3ccccc23)NC1=O)NCCO (configuration not stated)	none (no result: GDH-TPI inh, Mtb betalactam, FBA Mtb inh, DUSP3 inh)
Cn1nc(-c2ccc(Cl)cc2)c2cc(C(=O)NC3CC3)sc21	none (no result: Mtb hypoxia rep)
CCCc1cc(=O)oc2cc(OCC(=O)OC)cc(OCC(=O)OC)c12	none (no result: GDH-TPI inh, Mtb betalactam, FBA Mtb inh)
CC(C(=O)CC(=O)OC(C)(C)C)C(O)c1ccccc1 (configuration not stated)	none (no result: GDH-TPI inh, Mtb betalactam, FBA Mtb inh, DUSP3 inh)
N#CC(C#N)=Cc1ccc(N2CCOCC2)cc1	GDH-TPI inh 41
CC(NC(=O)c1[nH]cnc1C(=O)Nc1nccs1)c1ccccc1 (configuration not stated)	none (no result: GDH-TPI inh, Mtb betalactam, FBA Mtb inh, DUSP3 inh)
CCOC(=O)c1sc(NC(=O)c2ccc(C)s2)cc1C	GDH-TPI inh 43
Cc1ccc(-c2nn3c(C)nnc3s2)cc1N	none
COc1ccc2c(c1)c1ncn(Cc3ccco3)c(=O)c1n2C	FBA Mtb inh 129.1
CCn1c(=NC(=O)c2cccc(N3C(=O)CCC3=O)c2)sc2c(C)ccc(OC)c21	GDH-TPI inh 38
C=CCS(=O)(=O)N1CCCC(N2CCN(c3ccccc3OC)CC2)C1 (configuration not stated)	none
CC(=O)C1=C(C)NC(SCC(N)=O)=C(C#N)C1CC(C)C (configuration not stated)	none
CC(=NOC(=O)c1c(-c2ccccc2Cl)noc1C)c1ccncc1	none (no result: GDH-TPI inh, Mtb betalactam, FBA Mtb inh, DUSP3 inh)
CCCc1cc(=O)oc2cc(C)cc(O)c12	none
O=C1c2cccc3cccc(c23)C(=O)N1/N=C/c1ccc(O)cc1O	GDH-TPI inh 46.5 (no result: Mtb hypoxia rep)
O=[N+]([O-])c1ccc(-c2ccc(C=Nc3c(-c4ccco4)nc4ccccn34)o2)cc1	none (no result: GDH-TPI inh, Mtb betalactam, FBA Mtb inh, DUSP3 inh)
CN1C(=O)SC(=Cc2ccccc2OCc2ccc(C(=O)O)cc2)C1=O	none (no result: GDH-TPI inh, Mtb betalactam, FBA Mtb inh, DUSP3 inh)
CCOC(=O)C(=CNc1ncccc1C)C(=O)OCC	GDH-TPI inh 38
COC(=O)c1ccc2c(c1)NC1=C(C(=O)CC(C)(C)C1)C(c1ccncc1)N2 (configuration not stated)	GDH-TPI inh 31.3
c1ccc(CCNc2cnccn2)cc1	FBA Mtb inh active
Cc1ccc(-c2ccc(/C=N/N=C3/NC(=O)C(CC(=O)O)S3)o2)c([N+](=O)[O-])c1 (configuration not stated)	GDH-TPI inh 36 (no result: Mtb hypoxia rep)
COc1cc(/C=C2/SC(=O)NC2=O)ccc1Oc1ccc([N+](=O)[O-])cc1[N+](=O)[O-]	none
COc1c(C)cc(C(=O)C2CCCN(C3CCOCC3)C2)cc1C (configuration not stated)	none
CC(=NNC(=O)c1ccc(O)cc1)c1ccc(NC(=O)Cc2ccccc2)cc1	none (no result: GDH-TPI inh, Mtb betalactam, FBA Mtb inh, DUSP3 inh)
CC1CCCC(C)N1C(=O)COC(=O)c1cccnc1Cl (configuration not stated)	Mtb hypoxia rep 34 (no result: DUSP3 inh)
Cc1csc(C(C#N)=NO)n1	none (no result: GDH-TPI inh, Mtb betalactam, FBA Mtb inh, DUSP3 inh)
COc1ccc(C2CC(c3ccccc3O)=NN2c2ccccc2)cc1 (configuration not stated)	none (no result: DUSP3 inh)
O=C(NN=Cc1cc2c(cc1[N+](=O)[O-])OCO2)c1ccccn1	none (no result: GDH-TPI inh, Mtb betalactam, FBA Mtb inh, DUSP3 inh)
CSc1nnc(-c2ccc(S(=O)(=O)N3CCOCC3)cc2)n1C	none
Cc1oc2c(CN3CCCC(C)C3)c(O)ccc2c(=O)c1-c1ccccc1 (configuration not stated)	Mtb betalactam inconclusive, FBA Mtb inh 136
Cc1ccc(-c2nn(-c3ccccc3)cc2C(=O)O)o1	none (no result: GDH-TPI inh, FBA Mtb inh)
C=CCn1c(C)csc1=Nc1ccc(C(C)=O)cc1	none
CCCc1[nH]n(-c2ccc([N+](=O)[O-])cc2)c(=O)c1C=NCCCn1ccnc1	GDH-TPI inh 32
CC1(C2CC2)NC(=O)N(CC(=O)Nc2ccccc2-c2ccccc2)C1=O (configuration not stated)	none
COCC(=O)N1CCCC(C(=O)c2ccc3c4c(cccc24)CC3)C1 (configuration not stated)	GDH-TPI inh 39
Cc1ccc(C(=O)ON=Cc2c(C)nn(C)c2Cl)cc1	none (no result: GDH-TPI inh, Mtb betalactam, FBA Mtb inh, DUSP3 inh)
CC(C)(C)c1ccc(OCc2cnc(Cl)s2)cc1	Mtb hypoxia rep 39.3
CCn1c(NCCCO)nc2c(c1=O)C(C)(CC)Cc1ccccc1-2 (configuration not stated)	FBA Mtb inh 155
CC(=O)c1ccc(N2CCN(C(=O)CCCn3c(=O)[nH]c4ccc(Br)cc4c3=O)CC2)cc1	GDH-TPI inh 31.8
